In PubChem BioAssay:
Activity calls are given as the source filed them. Unless noted, how the calls were made is not given here.

What was measured:
[1] = anti-His antibody binders, primary screen, artefact control for SMM control protein annotation, biochemical, small-molecule microarray, 635 nm fluorescence (AID 1128); details: anti-His Alexa647 antibody binding, higher = more signal;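 further: score merges feature fluorescence with signal-to-noise for each printed compound spot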
[2] = tested on: Human papillomavirus type 1a E7 protein (residues 1-88); test: HPV1a E7 small-molecule binders, primary screen, biochemical, small-molecule microarray, residues 1-88, 635 nm (AID 1129); details: small-molecule microarray binding, fluorescence 635 nm; higher = more signal
[3] = biological target: Focal adhesion kinase 1 (Homo sapiens) (UniProt Q05397); test: small-molecule microarray binders of FAK, primary screen, biochemical, 635/667 nm fluorescence, BSA, DTT (AID 1130); details: PTK2 binding, 635 nm fluorescence, higher = more signal;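 further: composite of spot emission at 667 nm and signal to noise over triplicate slides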
[4] = tested on: Fibrinogen (Alexa647-labelled); test: fibrinogen binders on compound microarrays, profiling panel, artefact control for SMM control-protein annotation, biochemical, small-molecule microarray, 635/667 nm fluorescence (AID 1131); details: fibrinogen-A647 binding fluorescence, higher = more signal;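 further: z-score merges 667 nm fluorescence with per-spot signal-to-noise over triplicate slides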
[5] = biological target: Follistatin (Homo sapiens) (UniProt P19883); test: follistatin binders on small-molecule microarrays, primary screen, biochemical, small-molecule microarray, 635/667 nm fluorescence (AID 1132); details: FST binding, 635 nm fluorescence, higher = more signal
[6] = biological target: Fibroblast growth factor 2 (Homo sapiens) (UniProt P09038); test: FGF2 binders on small-molecule microarrays, primary screen, biochemical, small-molecule microarray, 635/667 nm fluorescence (AID 1133); details: small-molecule microarray binding, FGF2, fluorescence 635/667; higher = more signal
[7] = mitochondrial membrane potential change in A549 cells, profiling panel, cell-based, JC-1 fluorescence, basal, 24 h, 100 nL (AID 1138); details: higher = more signal;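 further: A549 lung adenocarcinoma cells under basal conditions with no added stimulus; test concentration not given here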
Lefty1 = Lefty1 binders on small-molecule microarrays, primary screen, biochemical, small-molecule microarray, 635/667 nm fluorescence (AID 1139); details: small-molecule microarray binding, fluorescence 635/667; higher = more signal
[8] = tested on: wheat germ agglutinin (Triticum aestivum), Alexa647-labelled; test: wheat germ agglutinin binders on compound microarrays, profiling panel, artefact control for SMM control-protein annotation, biochemical, small-molecule microarray, 635/667 nm fluorescence (AID 1140); details: WGA-A647 binding, 635 nm fluorescence, higher = more signal;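 further: score merges 667 nm feature emission with signal to noise over triplicate slides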
[9] = biological target: Luciferin 4-monooxygenase (Photinus pyralis) (UniProt P08659); test: firefly luciferase enzyme inhibitors, primary screen, biochemical, luminescence, purified enzyme, 2006 set (AID 1141); details: SteadyGlo luminescence, 30 min, higher = more signal, called active from +8 up or from −8 down;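 further: cell-free assay with purified firefly luciferase at 100 ng per well in PBS; test concentration not given here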
[10] = tested on: Wnt5a (protein binding on small-molecule microarray); test: Wnt5a binders on small-molecule microarray, primary screen, biophysical, 635/667 nm fluorescence (AID 1142); details: 635 nm fluorescence, higher = more signal;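 further: fluorescence read at 667 nm with signal to noise per printed feature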
[11] = cell viability in Huh7 cells, primary screen, cytotoxicity control for HCV replication inhibitor project, CellTiter-Glo luminescence, basal, 48 h (AID 1143); details: Huh7 HCV replicon, higher = more signal, called active from +8 up or from −8 down;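 further: Huh7 hepatoma cells carrying a hepatitis C replication reporter with no stimulus; test concentration not given here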
[12] = P. aeruginosa biofilm formation inhibitors, primary screen, PAO1 strain, BacTiter-Glo luminescence, LB-PBS (AID 1144); details: 12 h, higher = more signal
[13] = CREB reporter modulators without forskolin, primary screen, cell-based, PC12, CRE-LacZ reporter, unstimulated (AID 1145); details: no forskolin, luminescence, 4.5 h, higher = more signal, called active from +8 up or from −8 down
[14] = CREB reporter modulators under forskolin, primary screen, cell-based, PC12, CRE-LacZ reporter, forskolin-stimulated (AID 1146); details: luminescence, 4.5 h, higher = more signal, called active from +8 up or from −8 down;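 further: PC12 cells with 6xCRE LacZ reporter stimulated by forskolin 10 µM; beta-galactosidase reporter signal reflecting CREB driven transcription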
[15] = biological target: Streptavidin (Streptomyces avidinii) (UniProt P22629); test: streptavidin binders on small-molecule microarray, primary screen, artefact control for SMM compound annotation, biophysical, 635/667 nm fluorescence (AID 1147); details: streptavidin binding, higher = more signal;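 further: signal reflects streptavidin binding to arrayed compounds as a control protein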
[16] = small-molecule binders of probe aInhba, primary screen, biochemical, small-molecule microarray, 635/667 nm fluorescence (AID 1148); details: higher = more signal;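 further: score merges 667nm spot fluorescence with signal-to-noise for antibody binding to printed compounds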
Torsin-1A (Homo sapiens) [17] = biological target: Torsin-1A (Homo sapiens) (UniProt O14656); test: torsin A binders from cell lysate, primary screen, small-molecule microarray, wild-type, 635/667 nm (AID 1149); details: COS7 hTOR1A-WT lysate, 635 nm fluorescence, higher = more signal
Torsin-1A (Homo sapiens) [18] = biological target: Torsin-1A (Homo sapiens) (UniProt O14656); test: small-molecule binders of mutant TOR1A in lysate, primary screen, cell lysate, small-molecule microarray, COS7 lysate, 635/667 nm fluorescence (AID 1150); details: COS7 hTOR1A mutant lysate, 635 nm fluorescence, higher = more signal;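 further: score pools 667 nm emission and signal to noise measuring lysate protein binding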
[19] = tested on: Sonic hedgehog protein (Shh); test: small-molecule binders of Shh protein, primary screen, biochemical, small-molecule microarray, 635/667 nm fluorescence (AID 1151); details: small-molecule microarray binding, 635 nm fluorescence; higher = more signal;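 further: Shh protein binding to compounds spotted on small-molecule microarray slides; score combines spot fluorescence intensity with signal-to-noise across triplicate slides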

Chain of Focal adhesion kinase 1 (Homo sapiens) (Q05397 whole entry, looked up): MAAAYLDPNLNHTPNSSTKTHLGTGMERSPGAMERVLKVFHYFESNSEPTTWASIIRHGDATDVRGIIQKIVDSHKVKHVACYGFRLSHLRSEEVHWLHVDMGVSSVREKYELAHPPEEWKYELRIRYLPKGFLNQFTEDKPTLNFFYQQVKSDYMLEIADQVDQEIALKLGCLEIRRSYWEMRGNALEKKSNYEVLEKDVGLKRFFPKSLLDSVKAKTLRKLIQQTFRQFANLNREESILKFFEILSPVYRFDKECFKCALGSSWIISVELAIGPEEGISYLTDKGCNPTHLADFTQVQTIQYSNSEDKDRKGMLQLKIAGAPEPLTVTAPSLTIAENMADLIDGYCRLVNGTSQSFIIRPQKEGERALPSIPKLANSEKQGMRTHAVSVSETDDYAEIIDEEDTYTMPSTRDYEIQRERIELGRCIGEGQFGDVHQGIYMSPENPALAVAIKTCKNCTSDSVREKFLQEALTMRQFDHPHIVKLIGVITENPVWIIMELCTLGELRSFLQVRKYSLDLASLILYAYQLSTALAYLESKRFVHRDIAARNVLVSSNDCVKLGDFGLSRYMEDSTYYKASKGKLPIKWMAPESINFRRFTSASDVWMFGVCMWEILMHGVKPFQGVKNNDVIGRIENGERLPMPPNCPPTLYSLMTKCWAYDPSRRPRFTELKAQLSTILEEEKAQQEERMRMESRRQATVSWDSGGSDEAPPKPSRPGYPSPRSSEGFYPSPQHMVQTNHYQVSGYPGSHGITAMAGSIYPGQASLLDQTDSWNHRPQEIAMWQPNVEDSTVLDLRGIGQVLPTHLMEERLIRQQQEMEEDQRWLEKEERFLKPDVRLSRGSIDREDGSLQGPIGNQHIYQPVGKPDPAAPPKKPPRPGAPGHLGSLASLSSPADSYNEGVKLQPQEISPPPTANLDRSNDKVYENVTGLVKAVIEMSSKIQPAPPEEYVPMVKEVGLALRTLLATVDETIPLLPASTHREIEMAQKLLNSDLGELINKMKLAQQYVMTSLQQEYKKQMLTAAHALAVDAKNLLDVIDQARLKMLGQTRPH
Chain of Torsin-1A (Homo sapiens) (O14656 whole entry, looked up): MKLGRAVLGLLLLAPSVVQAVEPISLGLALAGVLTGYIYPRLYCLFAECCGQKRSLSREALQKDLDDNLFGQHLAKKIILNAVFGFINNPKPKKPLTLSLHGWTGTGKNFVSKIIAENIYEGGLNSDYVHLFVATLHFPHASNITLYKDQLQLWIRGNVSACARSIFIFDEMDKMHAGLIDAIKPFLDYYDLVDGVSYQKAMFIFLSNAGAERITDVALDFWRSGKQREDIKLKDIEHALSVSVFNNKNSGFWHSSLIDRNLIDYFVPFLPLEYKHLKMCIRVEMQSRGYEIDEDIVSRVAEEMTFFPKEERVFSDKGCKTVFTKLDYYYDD
Chain of Streptavidin (Streptomyces avidinii) (P22629 whole entry, looked up): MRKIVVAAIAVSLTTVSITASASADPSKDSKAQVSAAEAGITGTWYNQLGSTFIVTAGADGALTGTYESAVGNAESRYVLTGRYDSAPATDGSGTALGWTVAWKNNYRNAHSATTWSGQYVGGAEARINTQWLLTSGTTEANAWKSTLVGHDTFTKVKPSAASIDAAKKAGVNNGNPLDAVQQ
Chain of Luciferin 4-monooxygenase (Photinus pyralis) (P08659 whole entry, looked up): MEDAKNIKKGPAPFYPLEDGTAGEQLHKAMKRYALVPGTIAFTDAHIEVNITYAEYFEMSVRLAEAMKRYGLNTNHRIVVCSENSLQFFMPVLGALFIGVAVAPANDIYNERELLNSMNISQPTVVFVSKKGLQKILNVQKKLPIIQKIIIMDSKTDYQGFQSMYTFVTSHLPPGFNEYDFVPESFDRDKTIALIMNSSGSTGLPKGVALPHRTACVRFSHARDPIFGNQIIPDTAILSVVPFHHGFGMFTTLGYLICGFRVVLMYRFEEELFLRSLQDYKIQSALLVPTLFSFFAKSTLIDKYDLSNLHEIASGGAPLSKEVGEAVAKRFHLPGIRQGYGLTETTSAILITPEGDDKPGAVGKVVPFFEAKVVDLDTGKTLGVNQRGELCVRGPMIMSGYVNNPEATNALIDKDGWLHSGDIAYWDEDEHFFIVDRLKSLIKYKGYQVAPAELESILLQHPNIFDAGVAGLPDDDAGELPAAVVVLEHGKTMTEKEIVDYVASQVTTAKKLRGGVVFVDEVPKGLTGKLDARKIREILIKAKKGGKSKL
Chain of Fibroblast growth factor 2 (Homo sapiens) (P09038 whole entry, looked up): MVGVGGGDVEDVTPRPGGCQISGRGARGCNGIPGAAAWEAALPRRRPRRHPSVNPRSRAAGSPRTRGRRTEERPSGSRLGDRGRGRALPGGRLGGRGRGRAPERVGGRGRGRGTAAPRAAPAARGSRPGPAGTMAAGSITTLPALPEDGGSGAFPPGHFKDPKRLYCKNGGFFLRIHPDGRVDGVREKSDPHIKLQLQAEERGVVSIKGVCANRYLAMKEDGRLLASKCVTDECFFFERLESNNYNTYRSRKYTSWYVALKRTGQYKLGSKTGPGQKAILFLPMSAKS
Chain of Follistatin (Homo sapiens) (P19883 whole entry, looked up): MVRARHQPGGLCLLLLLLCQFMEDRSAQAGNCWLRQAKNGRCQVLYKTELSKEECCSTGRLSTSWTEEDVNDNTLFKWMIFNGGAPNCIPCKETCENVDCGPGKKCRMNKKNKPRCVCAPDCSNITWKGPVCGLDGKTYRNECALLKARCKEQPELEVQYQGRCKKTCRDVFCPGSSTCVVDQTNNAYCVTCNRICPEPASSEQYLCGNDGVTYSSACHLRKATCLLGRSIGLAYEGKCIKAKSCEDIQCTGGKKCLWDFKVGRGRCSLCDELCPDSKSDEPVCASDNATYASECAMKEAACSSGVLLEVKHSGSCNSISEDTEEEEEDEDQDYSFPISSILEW

Row | Structure (SMILES) | composite z-score [1] | composite z-score [2] | composite z-score [3] | composite z-score [4] | composite z-score [5] | composite z-score [6] | z-score [7] | composite z-score (Lefty1) | composite z-score [8] | z-score [9] | composite z-score [10] | z-score [11] | z-score [12] | z-score [13] | z-score [14] | composite z-score [15] | composite z-score [16] | composite z-score (Torsin-1A (Homo sapiens) [17]) | composite z-score (Torsin-1A (Homo sapiens) [18]) | composite z-score [19]
1 | COCCOC(=O)N1C(=O)[C@@]2(c3cc(C#CC4(O)CCCCCC4)ccc31)[C@H](C(=O)N1CCN(c3ncccn3)CC1)[C@H]1C(=O)O[C@H](c3ccccc3)[C@H](c3ccccc3)N1[C@@H]2c1ccc(O)cc1 | 1.47 | 1.19 | 0.206 | 0.676 | 0.91 | 0.35 | -0.328 | 0.354 | 1.04 | -1.46 (inactive) | 0.521 | -1.45 (inactive) | 0.148 (inactive) | -0.375 (inactive) | 0.505 (inactive) | -0.0314 | 0.0982 | 0.553 | 0.432 | 0.481
2 | CC(C)C[C@@H]1NC(=O)[C@@]23C(=O)N[C@@H](Cc4ccccc4)C2[C@H](C)[C@@]2(C)O[C@H]2C3/C=C/C/C=C\CNC(=O)[C@@H]2CCCN2C1=O (stereo not given in full) | 0.886 | -1.05 | -0.0278 | -0.94 | 0.368 | 0.392 | 0.579 | 0.571 | -0.299 | 0.0046 (inactive) | -0.0917 | -0.577 (inactive) | 0.595 (inactive) | 1.12 (inactive) | -0.2 (inactive) | -0.767 | 0.0051 | 0.249 | 0.0725 | 0.468
3 | COc1cc(NN2C(C(O)c3ccc(I)cc3)C=CC3C(=O)N(C)C(=O)C32)cc(OC)c1OC (stereo not given) | 2.61 | 0.351 | 1.2 | -0.472 | -0.0712 | -0.893 | 0.223 | -0.595 | 0.701 | -0.977 (inactive) | 0.212 | -2.58 (inactive) | -0.126 (inactive) | -0.326 (inactive) | -0.445 (inactive) | -0.105 | 0.0074 | -0.442 | 1.42 | -0.441
4 | CC1(C)[C@@H]2CC(C(O)C3C=CC4C(=O)N(c5ccccc5)C(=O)C4N3Nc3ccccc3F)=C[C@@H]1C2 (stereo not given in full) | 1.41 | 1.2 | 0.218 | 0.938 | 0.876 | 1.26 | -0.136 | 0.655 | 0.392 | 0.905 (inactive) | 0.512 | -2.69 (inactive) | -1.31 (inactive) | -0.826 (inactive) | -0.7 (inactive) | 0.5 | 0.0291 | 0.233 | 0.541 | 0.625
5 | COc1ccc(C#Cc2ccc3c(c2)[C@]2(C(=O)N3)[C@H](C(N)=O)[C@H]3C(=O)O[C@H](c4ccccc4)[C@H](c4ccccc4)N3[C@@H]2c2ccc(O)cc2)cc1 | 1.69 | 1.22 | 1.6 | 0.844 | 0.658 | 0.717 | -1.4 | 0.339 | 0.317 | 0.734 (inactive) | 0.138 | -4.69 (inactive) | -0.755 (inactive) | -0.465 (inactive) | -0.332 (inactive) | 0.214 | -0.128 | 0.369 | 1.03 | 0.794
